Measured values: PubChem BioAssay AID743289 (Broad Institute, 2014)
The other results are listed elsewhere or left out.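 The calls were made as follows: active = compounds lowering fluorescence whose fitted half-maximal concentration is no more than twice their top tested dose; inconclusive = flat fit with 30 to 70% inhibition, or poor fit; inactive = the rest.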

What follows are compounds tested against Caspase-1 (Homo sapiens) (UniProt P29466) (assay: human caspase-1 inhibitors, dose response, selectivity assay for caspase-6 inhibitor project, biochemical, Z-YVAD-R110 fluorescence, cherry-pick, set 2 (AID 743289)). Conditions: purified caspase-1, Z-YVAD-R110 cleavage fluorescence; series mostly up to 35 µM; activity change, negative = inhibition: at the top concentration.
Sequence of Caspase-1 (Homo sapiens) (P29466 whole entry, looked up): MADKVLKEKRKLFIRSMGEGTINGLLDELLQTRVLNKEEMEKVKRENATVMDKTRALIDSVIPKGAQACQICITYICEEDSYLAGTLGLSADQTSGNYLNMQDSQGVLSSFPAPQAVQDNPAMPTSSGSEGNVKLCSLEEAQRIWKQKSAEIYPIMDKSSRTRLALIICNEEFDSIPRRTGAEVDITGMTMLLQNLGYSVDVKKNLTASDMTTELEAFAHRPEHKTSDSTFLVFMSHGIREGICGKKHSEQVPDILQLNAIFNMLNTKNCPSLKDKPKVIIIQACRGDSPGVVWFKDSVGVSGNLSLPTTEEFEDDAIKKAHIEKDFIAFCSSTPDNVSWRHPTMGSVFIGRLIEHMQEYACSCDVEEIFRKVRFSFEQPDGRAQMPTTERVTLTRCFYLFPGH

Activity change, negative = inhibition, inactive:
Cc1c(CCC(=O)O)c(=O)oc2c(C)c(OCc3ccccc3Cl)ccc12 20.6%
COc1cc(NC(=O)COC(=O)c2ccc([N+](=O)[O-])s2)cc(OC)c1OC -2.52%
O=c1ccc2c(-c3ccccc3S(=O)(=O)O)c3ccc(O)c(O)c3oc-2c1O -6.4%
CNS(=O)(=O)c1cccc(C(=O)OCC(=O)N2c3ccccc3NC(=O)C2(C)C)c1 -1%
CCN(CC)CCCC(C)n1c2nc(=O)[nH]c(=O)c-2nc2cc(Cl)ccc21 (stereo not given) -0.661%
